Measurements from the supplement of paper PMC11732987, “Enantioselective OTUD7B fragment discovery through chemoproteomics screening and high-throughput optimisation” (Communications Chemistry, 2025).

Columns and labels:
Test in all cases: log2 ratio of Biotin-Ahx-Ub-VS probe labelling (fragment/DMSO); higher = less target engagement (more negative = stronger competition), active = hit call of the paper (q ≤ 0.05, log2 ratio ≤ -1)
Details in all cases: compound concentration: 200 uM; treatment time: 3 h
[1] = molecular target: USP34 (UniProt Q70CQ2)
Outline: (§1)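 Using Biotin-Ahx-Ub-VS at 0.5 µM final for 1 h, DUBs were labelled in HEK293T lysate (495 µg per sample) that had first been treated in triplicate with fragment at 200 µM or vehicle for 3 h. NeutrAvidin enrichment, LysC and trypsin digestion and diaPASEF LC-MS/MS followed. Spectronaut label-free quantities were global-median-normalised. Values are average log2 fragment/vehicle ratios by unpaired t-test, using proteins with ≥2 unique peptides.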

[2] = molecular target: T1, USP36 (UniProt Q9P275)
T1 sequence (whole entry): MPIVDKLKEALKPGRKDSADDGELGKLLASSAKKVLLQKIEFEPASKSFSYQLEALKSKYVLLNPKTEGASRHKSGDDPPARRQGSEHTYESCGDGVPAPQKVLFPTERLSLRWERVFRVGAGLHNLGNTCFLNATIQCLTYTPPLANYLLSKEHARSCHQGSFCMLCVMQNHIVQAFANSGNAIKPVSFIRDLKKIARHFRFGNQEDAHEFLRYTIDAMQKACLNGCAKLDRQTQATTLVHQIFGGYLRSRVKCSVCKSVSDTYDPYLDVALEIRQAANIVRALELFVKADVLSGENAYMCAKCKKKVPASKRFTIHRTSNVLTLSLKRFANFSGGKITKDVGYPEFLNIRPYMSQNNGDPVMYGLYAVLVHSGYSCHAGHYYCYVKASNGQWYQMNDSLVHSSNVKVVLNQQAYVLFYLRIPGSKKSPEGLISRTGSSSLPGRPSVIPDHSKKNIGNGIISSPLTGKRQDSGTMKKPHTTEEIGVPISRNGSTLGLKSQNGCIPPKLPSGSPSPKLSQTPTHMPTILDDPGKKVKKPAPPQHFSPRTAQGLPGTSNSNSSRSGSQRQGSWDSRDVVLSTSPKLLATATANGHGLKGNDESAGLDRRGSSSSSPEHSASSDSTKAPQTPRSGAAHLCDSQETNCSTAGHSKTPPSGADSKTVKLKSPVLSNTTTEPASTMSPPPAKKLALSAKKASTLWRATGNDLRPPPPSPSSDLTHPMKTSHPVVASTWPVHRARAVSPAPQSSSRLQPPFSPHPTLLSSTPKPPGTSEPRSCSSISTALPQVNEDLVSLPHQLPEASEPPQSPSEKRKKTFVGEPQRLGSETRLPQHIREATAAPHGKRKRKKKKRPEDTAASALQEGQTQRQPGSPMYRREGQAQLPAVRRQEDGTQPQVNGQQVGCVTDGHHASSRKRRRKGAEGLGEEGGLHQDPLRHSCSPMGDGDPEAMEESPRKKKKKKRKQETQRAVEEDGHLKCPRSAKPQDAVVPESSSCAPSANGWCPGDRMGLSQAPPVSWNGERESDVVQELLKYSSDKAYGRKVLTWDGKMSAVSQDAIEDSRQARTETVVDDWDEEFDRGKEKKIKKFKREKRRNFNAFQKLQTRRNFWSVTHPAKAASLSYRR
Outline: as §1

[3] = molecular target: T2, USP38 (UniProt Q8NB14)
T2 sequence (whole entry): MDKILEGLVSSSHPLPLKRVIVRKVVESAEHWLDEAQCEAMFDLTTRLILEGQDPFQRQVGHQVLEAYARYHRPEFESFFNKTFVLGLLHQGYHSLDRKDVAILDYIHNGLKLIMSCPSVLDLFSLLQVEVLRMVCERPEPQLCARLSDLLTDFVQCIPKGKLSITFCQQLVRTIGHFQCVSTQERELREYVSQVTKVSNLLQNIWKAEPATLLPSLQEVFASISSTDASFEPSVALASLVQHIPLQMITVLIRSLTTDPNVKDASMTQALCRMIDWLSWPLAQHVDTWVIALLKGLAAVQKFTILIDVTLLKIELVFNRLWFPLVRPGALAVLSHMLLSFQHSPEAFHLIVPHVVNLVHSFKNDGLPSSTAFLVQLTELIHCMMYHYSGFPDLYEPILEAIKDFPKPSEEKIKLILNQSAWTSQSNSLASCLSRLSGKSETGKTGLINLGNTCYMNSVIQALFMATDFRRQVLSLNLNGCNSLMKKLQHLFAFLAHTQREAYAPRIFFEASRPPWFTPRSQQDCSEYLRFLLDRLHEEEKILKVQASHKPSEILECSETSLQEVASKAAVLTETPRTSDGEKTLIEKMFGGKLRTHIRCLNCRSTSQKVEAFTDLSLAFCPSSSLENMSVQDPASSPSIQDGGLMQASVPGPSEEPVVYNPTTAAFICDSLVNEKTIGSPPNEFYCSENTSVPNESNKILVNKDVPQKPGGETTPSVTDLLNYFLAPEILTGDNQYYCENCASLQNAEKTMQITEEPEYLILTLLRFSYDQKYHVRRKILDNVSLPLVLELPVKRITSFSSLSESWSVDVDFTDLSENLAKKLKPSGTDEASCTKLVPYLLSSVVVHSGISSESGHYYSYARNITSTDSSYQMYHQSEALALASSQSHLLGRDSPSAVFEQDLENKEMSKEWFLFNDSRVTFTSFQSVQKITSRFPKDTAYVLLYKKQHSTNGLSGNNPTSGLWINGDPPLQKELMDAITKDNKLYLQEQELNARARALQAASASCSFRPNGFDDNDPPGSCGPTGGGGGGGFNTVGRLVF
Outline: as §1

[4] = molecular target: T3, USP39 (UniProt Q53GS9)
T3 sequence (whole entry): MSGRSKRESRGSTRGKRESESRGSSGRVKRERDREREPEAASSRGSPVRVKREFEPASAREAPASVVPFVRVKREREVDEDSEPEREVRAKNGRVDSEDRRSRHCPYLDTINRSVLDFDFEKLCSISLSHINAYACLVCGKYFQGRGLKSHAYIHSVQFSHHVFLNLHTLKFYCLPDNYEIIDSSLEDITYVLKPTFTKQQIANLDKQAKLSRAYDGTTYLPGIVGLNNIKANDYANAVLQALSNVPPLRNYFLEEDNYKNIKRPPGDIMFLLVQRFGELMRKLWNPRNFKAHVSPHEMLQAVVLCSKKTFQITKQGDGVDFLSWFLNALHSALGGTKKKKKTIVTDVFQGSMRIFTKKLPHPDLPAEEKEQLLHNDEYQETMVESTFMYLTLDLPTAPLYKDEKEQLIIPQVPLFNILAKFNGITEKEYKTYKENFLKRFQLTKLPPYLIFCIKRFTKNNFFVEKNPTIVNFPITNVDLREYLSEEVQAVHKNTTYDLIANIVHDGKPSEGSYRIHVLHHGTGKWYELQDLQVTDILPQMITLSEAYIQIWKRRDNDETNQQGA
Outline: as §1

[5] = molecular target: T4, USP4 (UniProt Q13107)
T4 sequence (whole entry): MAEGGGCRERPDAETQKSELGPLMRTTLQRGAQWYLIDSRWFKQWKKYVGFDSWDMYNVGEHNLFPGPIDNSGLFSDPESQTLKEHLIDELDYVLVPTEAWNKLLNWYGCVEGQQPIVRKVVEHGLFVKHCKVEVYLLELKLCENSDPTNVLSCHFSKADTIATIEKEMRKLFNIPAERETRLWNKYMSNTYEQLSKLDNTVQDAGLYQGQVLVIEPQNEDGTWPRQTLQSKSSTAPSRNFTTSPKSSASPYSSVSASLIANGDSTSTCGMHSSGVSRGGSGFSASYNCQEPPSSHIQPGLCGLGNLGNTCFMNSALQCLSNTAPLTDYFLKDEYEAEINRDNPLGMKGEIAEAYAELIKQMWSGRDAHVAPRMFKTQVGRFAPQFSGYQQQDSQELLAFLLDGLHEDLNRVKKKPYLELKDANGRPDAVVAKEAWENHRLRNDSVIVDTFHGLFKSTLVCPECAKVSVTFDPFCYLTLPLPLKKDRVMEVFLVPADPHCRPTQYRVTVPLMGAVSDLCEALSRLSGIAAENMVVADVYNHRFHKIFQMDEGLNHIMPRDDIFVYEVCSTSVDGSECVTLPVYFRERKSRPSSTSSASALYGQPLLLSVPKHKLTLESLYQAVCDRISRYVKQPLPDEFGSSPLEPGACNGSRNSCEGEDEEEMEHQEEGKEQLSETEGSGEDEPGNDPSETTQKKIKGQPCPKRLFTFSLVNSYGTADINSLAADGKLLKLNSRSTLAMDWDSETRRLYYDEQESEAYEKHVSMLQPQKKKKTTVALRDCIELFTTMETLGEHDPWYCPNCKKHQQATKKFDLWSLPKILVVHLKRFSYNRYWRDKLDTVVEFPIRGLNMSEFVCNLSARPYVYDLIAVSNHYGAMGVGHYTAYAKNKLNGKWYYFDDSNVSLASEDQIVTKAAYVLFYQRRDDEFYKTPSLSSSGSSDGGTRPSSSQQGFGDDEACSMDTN
Outline: as §1

Measured: log2 ratio of Biotin-Ahx-Ub-VS probe labelling

USP34, sequence (Q70CQ2 whole entry, the tested form may be a part): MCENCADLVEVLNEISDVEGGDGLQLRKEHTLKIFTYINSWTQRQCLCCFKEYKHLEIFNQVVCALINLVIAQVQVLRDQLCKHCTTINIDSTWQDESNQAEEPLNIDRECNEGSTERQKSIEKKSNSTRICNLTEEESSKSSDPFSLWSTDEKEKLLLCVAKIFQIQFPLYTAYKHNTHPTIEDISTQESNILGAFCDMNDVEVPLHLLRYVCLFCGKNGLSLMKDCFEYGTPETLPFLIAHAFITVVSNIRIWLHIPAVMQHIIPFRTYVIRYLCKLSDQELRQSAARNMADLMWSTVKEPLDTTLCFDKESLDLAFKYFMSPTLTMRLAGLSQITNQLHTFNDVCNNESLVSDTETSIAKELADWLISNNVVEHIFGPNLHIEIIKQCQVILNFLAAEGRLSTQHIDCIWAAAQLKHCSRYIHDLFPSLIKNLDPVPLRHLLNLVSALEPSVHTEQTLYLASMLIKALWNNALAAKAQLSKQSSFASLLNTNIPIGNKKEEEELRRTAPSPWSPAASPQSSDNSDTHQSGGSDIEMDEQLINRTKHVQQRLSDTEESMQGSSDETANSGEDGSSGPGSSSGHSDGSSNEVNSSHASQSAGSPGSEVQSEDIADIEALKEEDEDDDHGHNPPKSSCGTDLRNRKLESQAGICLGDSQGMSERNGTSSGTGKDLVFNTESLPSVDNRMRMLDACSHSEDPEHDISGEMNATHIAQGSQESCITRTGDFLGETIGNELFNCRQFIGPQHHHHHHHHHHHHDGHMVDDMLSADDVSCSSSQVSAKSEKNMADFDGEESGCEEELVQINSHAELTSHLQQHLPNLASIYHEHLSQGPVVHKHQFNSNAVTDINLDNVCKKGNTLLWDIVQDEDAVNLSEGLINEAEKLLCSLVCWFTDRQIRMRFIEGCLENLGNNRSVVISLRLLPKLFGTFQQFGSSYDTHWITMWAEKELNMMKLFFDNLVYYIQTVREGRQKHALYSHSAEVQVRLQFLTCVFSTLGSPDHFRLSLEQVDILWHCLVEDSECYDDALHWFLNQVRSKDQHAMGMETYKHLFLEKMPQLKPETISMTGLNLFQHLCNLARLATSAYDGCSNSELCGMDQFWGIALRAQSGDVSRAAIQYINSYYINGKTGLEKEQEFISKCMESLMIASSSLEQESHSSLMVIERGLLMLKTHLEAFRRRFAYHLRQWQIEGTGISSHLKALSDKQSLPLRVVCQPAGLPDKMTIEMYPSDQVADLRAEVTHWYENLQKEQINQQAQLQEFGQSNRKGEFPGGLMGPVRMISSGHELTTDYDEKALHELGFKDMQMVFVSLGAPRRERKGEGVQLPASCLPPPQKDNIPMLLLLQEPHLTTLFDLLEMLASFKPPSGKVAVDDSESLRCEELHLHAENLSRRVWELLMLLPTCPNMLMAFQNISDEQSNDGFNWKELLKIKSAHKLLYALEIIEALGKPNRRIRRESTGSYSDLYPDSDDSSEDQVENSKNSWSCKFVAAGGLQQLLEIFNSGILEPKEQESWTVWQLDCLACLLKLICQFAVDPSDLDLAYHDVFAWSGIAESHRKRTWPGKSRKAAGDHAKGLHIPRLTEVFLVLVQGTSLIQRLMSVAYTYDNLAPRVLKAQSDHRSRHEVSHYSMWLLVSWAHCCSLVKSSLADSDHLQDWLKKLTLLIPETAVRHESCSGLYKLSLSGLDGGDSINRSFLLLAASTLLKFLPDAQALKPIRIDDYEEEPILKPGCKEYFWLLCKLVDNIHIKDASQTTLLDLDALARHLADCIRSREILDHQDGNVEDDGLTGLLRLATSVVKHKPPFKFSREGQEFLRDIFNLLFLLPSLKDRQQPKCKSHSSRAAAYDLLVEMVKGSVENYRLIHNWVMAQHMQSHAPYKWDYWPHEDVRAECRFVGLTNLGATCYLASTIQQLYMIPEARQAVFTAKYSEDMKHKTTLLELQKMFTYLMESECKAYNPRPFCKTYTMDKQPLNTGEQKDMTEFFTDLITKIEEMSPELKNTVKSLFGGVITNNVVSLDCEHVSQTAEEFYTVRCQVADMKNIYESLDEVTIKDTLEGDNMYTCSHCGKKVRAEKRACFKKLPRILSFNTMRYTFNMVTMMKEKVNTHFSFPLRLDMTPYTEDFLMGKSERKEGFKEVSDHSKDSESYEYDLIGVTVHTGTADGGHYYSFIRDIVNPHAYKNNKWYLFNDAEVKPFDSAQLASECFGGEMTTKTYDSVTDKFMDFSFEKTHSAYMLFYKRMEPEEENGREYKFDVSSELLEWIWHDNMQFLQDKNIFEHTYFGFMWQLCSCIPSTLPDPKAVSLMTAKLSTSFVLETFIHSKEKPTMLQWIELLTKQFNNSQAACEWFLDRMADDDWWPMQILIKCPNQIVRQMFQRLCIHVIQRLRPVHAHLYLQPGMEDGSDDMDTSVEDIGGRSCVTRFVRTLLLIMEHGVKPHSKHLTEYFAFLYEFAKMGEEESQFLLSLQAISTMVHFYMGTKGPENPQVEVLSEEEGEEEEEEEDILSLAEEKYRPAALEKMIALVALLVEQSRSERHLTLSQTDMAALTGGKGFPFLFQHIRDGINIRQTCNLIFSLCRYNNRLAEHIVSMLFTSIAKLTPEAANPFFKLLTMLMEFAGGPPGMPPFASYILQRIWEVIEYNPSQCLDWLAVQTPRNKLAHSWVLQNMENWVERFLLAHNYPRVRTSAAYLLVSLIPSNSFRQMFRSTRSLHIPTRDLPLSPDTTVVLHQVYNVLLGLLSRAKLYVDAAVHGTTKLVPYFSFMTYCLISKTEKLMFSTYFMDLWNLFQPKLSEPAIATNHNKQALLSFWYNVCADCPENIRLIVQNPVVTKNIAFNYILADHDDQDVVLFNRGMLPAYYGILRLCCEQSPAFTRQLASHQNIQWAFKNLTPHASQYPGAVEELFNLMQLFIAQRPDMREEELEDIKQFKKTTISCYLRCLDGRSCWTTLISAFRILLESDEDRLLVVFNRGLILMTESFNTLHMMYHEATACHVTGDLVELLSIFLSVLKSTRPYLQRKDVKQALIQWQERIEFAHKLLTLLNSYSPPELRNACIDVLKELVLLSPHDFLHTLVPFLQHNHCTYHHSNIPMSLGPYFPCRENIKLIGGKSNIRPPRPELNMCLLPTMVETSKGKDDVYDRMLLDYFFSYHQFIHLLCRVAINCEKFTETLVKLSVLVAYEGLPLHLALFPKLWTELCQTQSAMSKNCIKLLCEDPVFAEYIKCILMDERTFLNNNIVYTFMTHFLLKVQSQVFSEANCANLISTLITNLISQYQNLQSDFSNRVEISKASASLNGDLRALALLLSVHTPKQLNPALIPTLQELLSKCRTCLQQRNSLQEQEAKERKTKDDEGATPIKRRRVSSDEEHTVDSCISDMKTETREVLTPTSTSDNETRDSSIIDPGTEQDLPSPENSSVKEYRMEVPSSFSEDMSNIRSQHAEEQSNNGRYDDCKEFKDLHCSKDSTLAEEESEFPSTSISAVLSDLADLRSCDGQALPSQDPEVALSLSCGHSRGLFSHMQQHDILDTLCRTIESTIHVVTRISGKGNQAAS

Cl.Cn1nc2c(c1CNC(=O)CCl)CCCC2
inactive: [1] -0.177 | [2] -0.0094 | [3] 0.0557 | [4] 0.242 | [5] 0.0436
